Rows were chosen to be rich in hits. Some 21% of all compounds tested hit in one or more screens of this group.
Shiga toxin inh: Shiga toxin inhibition; inhibition, % at 38.7 µM; Vero cells, Shiga toxin protein synthesis inhibition reporter; 9.2% of 290,000 active; in the data active means inhibition mostly above about 28%, no sharp cut-off; inactive means mostly below about 43%; further: 0% is about no effect
Pf growth 48h: P. falciparum growth inhibition at 48 hours (one generation); P. falciparum luciferase growth in erythrocytes, 48 h; 5.9% of 310,000 active; Potency, µM (doses to about 28.7 µM), for the others: top-dose activity change, negative = inhibition, hits mostly inhibitors; AID 504832; further: potency means the concentration at half of the fitted maximal effect; on the % scale 0 is the no-effect control and ±100 the full control effect
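Luciferase-expressing P. falciparum in infected erythrocytes (2% hematocrit, 0.1% parasitemia final) in RPMI 1640/0.5% Albumax were exposed to compound for 48 hours at 37 C, 5% CO2; growth read as luminescence.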
Cycloheximide cs: affects cycloheximide protein synthesis inhibition readout, counter-screen; cell reporter, cycloheximide protein synthesis inhibition counterscreen; max response, %; 12% of 300,000 active; AID 2314; in the data active means max response mostly above about 13%, no sharp cut-off; inactive means mostly below about 14%; further: read at 38.3 µM for the half of the compounds with a filed dose; 0% is about no effect
Sm TGR block: S. mansoni TGR enzyme inhibition; AID 485364; purified TGR, DTNB reduction, TNB absorbance 405 nm; Potency, µM (top dose mostly 114 µM), for the others: top-dose activity change, negative = inhibition, most hits filed as inhibitors; 3% of 360,000 active; further: potency means the concentration at half of the fitted maximal effect; on the % scale 0 is the no-effect control and ±100 the full control effect; nearly all actives have a fitted effect of over 60% in size
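TGR 20 nM + NADPH 100 uM (dispensed conc.), cpd preinc 15 min RT; start with NADPH (500 uM addition) then DTNB (15 mM addition). Kinetic TNB absorbance, 405 nm filter. Four-parameter Hill fit across titration.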
NS1 inh: blocks influenza NS1 protein function; AID 2326; Potency, µM (titrated, usually from 46.1 µM), for inactives: at the highest dose activity, positive = more growth; 0.4% of 270,000 active; calls by dose curve; further: potency means the concentration at half of the fitted maximal effect; actives are rising curves; nearly all actives have a fitted effect of over 50% in size
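A cell-based growth assay was used: compounds that relieve NS1-induced slow growth of budding yeast raise OD600. Assay medium was yeast nitrogen base with ammonium sulphate and -URA supplement, pH 6.0, with 2% galactose.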
Pf growth 96h: P. falciparum growth inhibition at 96 hour, primary screen for plastid delayed-death inhibitors. P. falciparum luciferase reporter growth, 96 h. Potency, µM (series often up to 28.7 µM), for the others: at the top dose activity change, negative = inhibition, actives largely listed as inhibitors. 6.9% of 320,000 active; further: potency means the concentration at half of the fitted maximal effect; on the % scale 0 is the no-effect control and ±100 the full control effect
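P. falciparum expressing integrated firefly luciferase grown in erythrocytes (2% hematocrit, 0.05% parasitemia final) with compounds for 96 hours at 37 C, 5% CO2. Growth inhibition read as loss of luminescence after adding luciferase detection reagent.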
The depositor's hits bear a star; [ ] = another dose, or the depositor's remark. Unless noted, the call rests on the fitted dose curve; in most records, active means well fitted curve in the direction sought with a large enough effect; inconclusive means small, poorly fitted or top-dose-only effect, or another doubt; inactive means no such curve, though single readings can be large; an effect the other way counts as inactive or inconclusive.

Screening Cc1cc(C)c(NC(=O)C(=O)NCC(c2cccnc2)N2CCN(c3ccccc3F)CC2)c(C)c1 (stereo not drawn) returned Sm TGR block -1.9%.
`O=C(O)c1ccc(NC(=S)NC(=O)c2ccc3ccccc3c2)cc1` gave Shiga toxin inh 19.9, Pf growth 48h 39.3%, Cycloheximide cs -1.9, Sm TGR block 0.0%, NS1 inh -11.1% and Pf growth 96h -15.1%.
For N#CCSc1nnc(COc2cccc3ccccc23)n1-c1ccccc1 the results were Shiga toxin inh -8.5, Pf growth 48h inconclusive, Cycloheximide cs -2.6, Sm TGR block -26.9%, NS1 inh 9.2% and Pf growth 96h 24.9%.
For COCCOC(=O)C1=C(C)NC(=O)NC1c1cccc2ccccc12 (stereo not drawn) the results were Shiga toxin inh -10.8, Pf growth 48h 20.4%, Cycloheximide cs -3.8, Sm TGR block 3.6%, NS1 inh 19.7% and Pf growth 96h -0.6%.
For COc1ccc(C2=NN(C(=O)COC(=O)c3ccc(NC(=O)CC#N)cc3)C(c3ccco3)C2)cc1 (stereo not drawn) the results were Pf growth 48h 11.7µM*, Sm TGR block 0.7% and Pf growth 96h inconclusive.
O=C(CN1CCC(NC(=O)c2ccccc2)CC1)NCc1ccccc1F was read as Shiga toxin inh -0.2, Pf growth 48h inconclusive, Cycloheximide cs -2.7, Sm TGR block -0.9%, NS1 inh -6.9% and Pf growth 96h 5.86µM*.
For Cc1ccc(N(C)C(=O)Oc2ccc(C(=O)c3ccc(Cl)cc3)cc2)cc1 the results were Shiga toxin inh 14.4, Pf growth 48h -4.8%, Cycloheximide cs 9.6, Sm TGR block 19.9%, NS1 inh 13.4% and Pf growth 96h 4.65µM*.
`COc1cccc(N2C(=O)CC(N3CCc4ccccc43)C2=O)c1` (stereo not drawn) gave Shiga toxin inh 35.0*, Pf growth 48h 16.2%, Cycloheximide cs 23.7*, Sm TGR block -2.3%, NS1 inh 7.7% and Pf growth 96h 36.7%.
Screening COc1ccc(CN2C(=O)C(O)(CC(=O)c3ccc4c(c3)OCO4)c3ccccc32)cc1OC (stereo not drawn) returned Shiga toxin inh -12.0, Cycloheximide cs -1.8, Sm TGR block 0.0%, NS1 inh -0.7% and Pf growth 96h 5.86µM*.
Screening CCN1C(=O)C(O)(CC(=O)c2ccc3c(c2)OCCO3)c2ccccc21 (stereo not drawn) returned Shiga toxin inh 14.5, Cycloheximide cs 5.5, Sm TGR block -6.2%, NS1 inh -3.8% and Pf growth 96h 6.6%.
For COc1ccc(C(=O)N2CCN(CCNC(=O)C(=O)Nc3ccc(F)cc3)CC2)cc1OC the results were Shiga toxin inh 31.1, Pf growth 48h 18.2%, Cycloheximide cs 1.3, Sm TGR block -1.0%, NS1 inh 10.5% and Pf growth 96h 20.5%.
`Cc1cc(C)c(NC(=O)C2CCN(c3nc4ccccc4n4cccc34)CC2)c(C)c1` gave Sm TGR block 1.2%.
Screening O=C(CSc1nnnn1-c1ccc2c(c1)OCCO2)c1cccc2c1OCCO2 returned Shiga toxin inh 64.7, Pf growth 48h -0.1%, Cycloheximide cs 32.6*, Sm TGR block -4.0%, NS1 inh -2.8% and Pf growth 96h -18.6%.
`CCOC(=O)c1c(C)[nH]c(C)c1S(=O)(=O)N1CCC(C(=O)Nc2ccc(C)c(N(C)C)c2)CC1` gave Sm TGR block 1.5%.
For CN(C)/N=C/c1ccc(Sc2ccc([N+](=O)[O-])cc2[N+](=O)[O-])o1 the results were Shiga toxin inh 12.6, Pf growth 48h -10.5%, Cycloheximide cs -2.6, Sm TGR block 28.2µM*, NS1 inh -5.0% and Pf growth 96h -22.4%.
CNC(=O)NC(=O)C(C)OC(=O)c1cc2c(s1)CCCCC2 (stereo not drawn) was read as Shiga toxin inh -3.2, Pf growth 48h 11.4%, Cycloheximide cs -5.9, Sm TGR block -1.0%, NS1 inh 9.0% and Pf growth 96h -14.9%.
`CC1(C)CC2CC(C)(CN2S(=O)(=O)c2cccc(C(N)=O)c2)C1` (stereo not drawn) gave Pf growth 48h inconclusive, Sm TGR block 4.3% and Pf growth 96h inconclusive.
`O=[N+]([O-])c1ccc(N2CCCC2)c2ccncc12` gave Shiga toxin inh 8.7, Pf growth 48h inconclusive, Cycloheximide cs 1.8, Sm TGR block 2.8%, NS1 inh -0.1% and Pf growth 96h -5.7%.
`CCn1c(SCC(=O)c2ccccc2)nnc1-c1cccs1` gave Shiga toxin inh 77.2*, Pf growth 48h 116.4%, Cycloheximide cs 66.2*, Sm TGR block 1.1%, NS1 inh -18.9% and Pf growth 96h 63.2%.
`CCNc1nc(NC(C)CC)nc(ON=C(C)C)n1` (stereo not drawn) gave Shiga toxin inh 19.3, Pf growth 48h 1.47µM*, Cycloheximide cs -0.9, NS1 inh -3.4% and Pf growth 96h 13.1µM*.
Screening CCOc1cc(/C=N/N2C(=O)NC3(CCCCC3)C2=O)cc(Br)c1O returned Shiga toxin inh 15.6, Pf growth 48h -8.3%, Cycloheximide cs 19.9, Sm TGR block -23.7% and Pf growth 96h 25.9%.
For N#C/C(=C\c1cccnc1)c1ccc(Br)cc1 the results were Shiga toxin inh 43.7, Pf growth 48h inconclusive, Cycloheximide cs 47.3*, Sm TGR block -1.8%, NS1 inh -41.6% and Pf growth 96h inconclusive.
CCc1ccc(Oc2c(C(F)(F)F)oc3c(CN4CCN(CC)CC4)c(O)ccc3c2=O)cc1 was read as Sm TGR block 0.6%.
`O=C(CSc1ncnc2c1cnn2CCO)Nc1cccc(C(F)(F)F)c1` gave Shiga toxin inh -3.0, Pf growth 48h -8.4%, Cycloheximide cs -1.3, Sm TGR block 0.8%, NS1 inh 8.9% and Pf growth 96h -1.9%.
CCOC(=O)c1sc(NC(=O)CN2C(=O)NC3(CCCCCCC3)C2=O)c(C(=O)OCC)c1C was read as Shiga toxin inh 2.5, Pf growth 48h 8.28µM*, Cycloheximide cs 13.8, Sm TGR block 4.3%, NS1 inh -3.9% and Pf growth 96h 9.28µM*.
For Cc1ccccc1Nc1c(-c2ccccn2)nc2c(C)cccn12 the results were Shiga toxin inh 24.3, Pf growth 48h inconclusive, Cycloheximide cs -0.6, Sm TGR block -0.8%, NS1 inh -3.1% and Pf growth 96h inconclusive.
For CCCCNC(=S)Nc1ccc(Cl)cc1 the results were Shiga toxin inh 45.2*, Pf growth 48h 22.4%, Cycloheximide cs 15.7, Sm TGR block -16.8%, NS1 inh -23.2% and Pf growth 96h 30.5%.
Screening COc1ccc(C(=O)C2CCCN(C3Cc4ccccc4C3)C2)c(OC)c1 (stereo not drawn) returned Shiga toxin inh 73.7*, Pf growth 48h 22.6%, Cycloheximide cs 24.1*, Sm TGR block 10.6%, NS1 inh -0.3% and Pf growth 96h -12.3%.
Screening Cc1cc2ccccn2c1C(=O)Nc1cccc(Cl)c1 returned Shiga toxin inh 74.9*, Pf growth 48h 51.5%, Cycloheximide cs 53.4*, Sm TGR block 0.5% and Pf growth 96h 42.0%.
Screening Cc1cccc(NC(=O)c2ccc(OC3CSC3)cc2)c1 returned Shiga toxin inh 62.0*, Pf growth 48h 159.2%, Cycloheximide cs 43.4*, Sm TGR block 3.6%, NS1 inh 3.0% and Pf growth 96h inconclusive.
